Source: the supplement of paper PMC6555819

These sequences were tested on PPARg:RXRa 90nM:30nM, anti-RXR (NR concentration 90 nM, RXRa partner concentration 30 nM) (assay: PBM binding z-score (relative to random genomic background probes); higher = stronger binding; sequences stand for … in GC…GCGATTGACAGCGTAGAATGAAGG).
Summary of the method: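 Antibodies against each partner of ligand-free nuclear receptor dimers (one per run) detected binding on custom Agilent 4×180K protein-binding microarrays after 1 h incubation. The double-stranded probes had 34-nt variable regions carrying direct-repeat seeds, single-nucleotide variants, half-site ablations and random human genomic background sequences. Binding z-scores, from regression-normalized fluorescence, use the random background probes as reference.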

Question: How did the PBM binding z-score turn out when CCTAGTTGGTCAAAGTCACACACGCTATAGGTAC was run?
Answer: 1.46

Question: TCTTGTAGATCAAGCACGTTAAGAAAGCCTGAGT was tested. Which PBM binding z-score did it give?
Answer: 1.97

Question: Which PBM binding z-score does the source give for TTACCAAGGTGAGAGGTCGTTGATGCACGCCTTG here?
Answer: 6.5

Question: For TCTTGTAGATCAAAGGCTAAGAAAGCCGAAGCCT, which PBM binding z-score is on record?
Answer: 5.12

Question: Which PBM binding z-score does the source give for TAGCCTAGGTCAGAACGGGCCAGTATACGCTATA here?
Answer: 0.153

Question: With ATCGAAAGGTCGAAGGCGAGTATACCCACCCGAA as the sequence, how does the PBM binding z-score read?
Answer: 1.49

Question: How did the PBM binding z-score turn out when CCTAGCAAGCCAATCTGGGTCACTCAAGGCTTGA was run?
Answer: 0.994

Question: How did the PBM binding z-score turn out when CCGAGTTGGTCAGGAGGTCACACACCGGATATGA was run?
Answer: 2.36

Question: Which PBM binding z-score does the source give for AGAGACAGGTGAGTGAAGGTAACTCAGCTGGACG here?
Answer: 0.0651

Question: With GCTCGGCGGACAAGGTCAGAGCTTTGTCCGTAGA as the sequence, how does the PBM binding z-score read?
Answer: -0.297

Question: With ACTAGCAGGCCAAGTTTGGGCCACTCAAACAAAG as the sequence, how does the PBM binding z-score read?
Answer: -0.814

Question: How did the PBM binding z-score turn out when ACTAGCAGGCCAAGTTTGGGTCACTCAGACAAAG was run?
Answer: -0.185

Question: How did the PBM binding z-score turn out when CCTTACGGGTCACTCCAGGGTATAGCATCGGAGT was run?
Answer: 2.52

Question: For GGAACGAGGGCAATTTGATAGCAGAGTTTGATGG, which PBM binding z-score is on record?
Answer: 0.401

Question: CGTCCAAGGTCATAGGAGGTCAGTTAAGACAGAT was tested. Which PBM binding z-score did it give?
Answer: 4.5

Question: With CGTCCAAGGTGAGCAGGTCAGTGAAAGCGACGTG as the sequence, how does the PBM binding z-score read?
Answer: 0.388

Question: With GCTAGTTGGTCAGTAAAAGGTCACACATCGGTCG as the sequence, how does the PBM binding z-score read?
Answer: 3.74
